# Source: PubChem (National Center for Advancing Translational Sciences (NCATS))
# Only some compounds are listed: those with a hit (about 21% of all), similar ones and a draw of the others.
# DT40 TDP1 no CPT – qHTS for Inhibitors of human tyrosyl-DNA phosphodiesterase 1 (TDP1): qHTS in cells in absence of CPT. Potency, µM (top dose mostly 46.2 µM), actives largely listed as inhibitors. AID 686978, 2013. DT40 Tdp1-/- hTDP1 cells, no CPT, ATP luminescence, 48 h. 420,000 tested, 15% active; note: nearly all actives have a fitted effect of over 55% in size
#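 Chicken DT40 Tdp1-/- cells complemented with human TDP1, screened without camptothecin (DMSO vehicle only), 400 cells/well. Compounds pin-transferred, cells incubated at 37 °C for at least 48 hr. Growth read as ATP-dependent luminescence (CellTiter-Glo, 30 min at RT).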
# ELG1 DNA repair – inhibitors of ELG1-dependent DNA repair in HEK293T cells. HEK293T ELG1-luciferase reporter, luminescence, 16 h; DNA damage induced by 5-fluorouridine. Potency, µM (titrated, usually from 46.1 µM), hits mostly inhibitors. 330,000 tested, 2.3% active. AID 504467; note: nearly all actives have a fitted effect of over 55% in size
#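 5-Fluorouridine DNA damage + compound/DMSO, 2,000 cells/well, 16 h, 37 °C/5% CO2. ONE-Glo, 30 min RT, luminescence. Readout = decrease in reporter signal.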
# RORgamma inh – inhibitors of mouse ROR gamma transcriptional activity | P51450 | Potency, µM (highest dose often 53.6 µM), actives largely listed as inhibitors | 310,000 tested, 5.4% active | AID 2551 | Drosophila S2 Gal4-RORgamma UAS-luciferase reporter, 20 h; note: nearly all actives have a fitted effect of over 60% in size
# Target sequence (P51450 whole entry, looked up, the tested form may be a part): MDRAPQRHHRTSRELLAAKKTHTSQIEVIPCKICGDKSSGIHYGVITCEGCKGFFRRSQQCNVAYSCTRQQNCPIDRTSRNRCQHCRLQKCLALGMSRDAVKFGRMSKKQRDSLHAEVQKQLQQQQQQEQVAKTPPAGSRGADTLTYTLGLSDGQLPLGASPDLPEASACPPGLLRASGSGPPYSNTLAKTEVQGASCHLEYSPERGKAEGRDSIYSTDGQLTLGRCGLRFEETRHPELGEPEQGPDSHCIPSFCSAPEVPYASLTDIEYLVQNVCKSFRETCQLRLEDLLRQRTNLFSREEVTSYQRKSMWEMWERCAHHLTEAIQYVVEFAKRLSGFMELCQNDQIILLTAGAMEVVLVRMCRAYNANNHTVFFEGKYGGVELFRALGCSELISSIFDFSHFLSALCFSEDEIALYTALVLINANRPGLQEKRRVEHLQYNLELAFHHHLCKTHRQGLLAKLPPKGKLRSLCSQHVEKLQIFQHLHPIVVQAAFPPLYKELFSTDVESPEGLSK
#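 Drosophila Schneider cells stably carrying a metallothionein-driven Gal4 DBD–ROR gamma fusion and a UAS-Photinus luciferase reporter were exposed to compound for 1 hr, then induced with copper sulfate (700 uM final) for 20 hr at ambient temperature before luminescence reading.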
# VP16 counter – counter-screen for ROR gamma inhibitors: Gal4-VP16 reporter; Drosophila S2 Gal4-VP16 UAS-luciferase, luminescence, 20 h; Potency, µM (top dose mostly 53.6 µM), usual class: inhibitors; 310,000 tested, 3.5% active; AID 2546;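 note: Gal4-VP16 expression switched on by copper sulfate through the metallothionein promoter; nearly all actives have a fitted effect of over 50% in size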
# IL1B secr inh – inhibitors of inflammasome signaling (IL-1 beta secretion) | THP-1 LPS/ATP IL-1B secretion, AlphaLISA, 16 h; stronger effect = lower value | activity change, % at 57.5 µM | 360,000 tested, 4.7% active | AID 743279; in the data active = activity change below about -50%; inconclusive = mostly about -30% to -49%
#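 THP-1 cells pretreated 1 hr with compounds (up to 57.5 uM final), then stimulated with LPS (250 ng/mL final) plus ATP (1.25 mM final); secreted IL-1B measured by AlphaLISA after 16 hr, decreased signal indicating inhibition.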
# DT40 TDP1 CPT – DT40-hTDP1 cell growth loss with CPT; chicken DT40 Tdp1-/-;hTDP1 cells + 20 nM CPT, ATP luminescence, 48 h; Potency, µM (doses to about 46.2 µM), actives largely listed as inhibitors; 420,000 tested, 12% active; note: nearly all actives have a fitted effect of over 55% in size
#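 Chicken DT40 Tdp1-/- cells stably complemented with human TDP1 were seeded at 400 cells/well in medium containing 20 nM camptothecin, exposed to pin-transferred compounds, and grown at 37 °C for at least 48 hr. Viability was read as ATP luminescence.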
# Hits are given with their value; n = inactive; u = inconclusive; x = no result shown. Unless noted, calls come from the whole dose curve; as a rule, active = well fitted curve in the direction sought with a large enough effect; inconclusive = small, poorly fitted or top-dose-only effect, or another doubt; inactive = no such curve, though single readings can be large; an effect the other way counts as inactive or inconclusive.
SMILES,DT40 TDP1 no CPT,ELG1 DNA repair,RORgamma inh,VP16 counter,IL1B secr inh,DT40 TDP1 CPT
Cc1cc(C)c(NC(=O)CSc2nnc3[nH]c(=O)cc(C)n23)c(C)c1,n,x,x,x,x,n
Cc1ccccc1-c1nc(CN2CCC(C(=O)NCc3cccnc3)CC2)c(C)o1,n,n,n,n,n,n
CCOC(=O)c1sc2nc3n(c(=O)c2c1C)CCC(C)CC3 (stereo not given),u,n,n,n,u,u
COc1ccc(-c2nnc(Nc3nc4c(OC)cccc4s3)o2)c(OC)c1,4.1µM,n,1.6µM,u,n,4.6µM
CC1(C)CC(=O)CC(=O)/C1=N\Nc1c(Cl)cc(Cl)cc1Cl,18µM,u,u,u,n,u
O=C(Nc1ccc(Br)cc1F)c1cc(S(=O)(=O)NC2CCCC2)ccc1F,16µM,x,x,x,x,21µM
Cc1ccc(N2C=Nc3ccc(C)c4nc(C)cc2c34)cc1,u,n,n,n,-52,u
Cc1c(C(=O)NCc2ccc3c(c2)OCO3)sc(=O)n1Cc1ccc(S(=O)(=O)N(C)C)cc1,16µM,x,x,x,n,u
CC(C)=N/N=C1/NC(=O)C(c2ccccc2)S1 (stereo not given),16µM,x,x,x,n,u
CSCCC(NC(=O)c1ccccc1)C(=O)N1CC=C(c2ccccc2)CC1 (stereo not given),u,u,n,n,n,u
CCCCC(c1nnnn1CC1CCCO1)N1CCN(c2nc3ccccc3s2)CC1 (stereo not given),u,u,n,n,n,23µM
Cn1c(CNC(=O)c2ccc(Cl)cc2)nnc1SCC(=O)N1CCOCC1,n,n,n,n,n,n
CCn1c(SCC(=O)Nc2nc3ccc(C)cc3s2)nc2c(c1=O)SC(C)C2 (stereo not given),10µM,u,n,n,-83,16µM
COc1ccc(S(=O)(=O)N2CCCCC2)cc1NCC(=O)Nc1ccc(C)cc1,9.2µM,n,n,3.5µM,n,16µM
Cc1ccccc1NC(=O)CC(=O)c1ccccc1,n,u,n,n,n,n
COc1ccc(CCNC(=O)c2ccc(Cn3c(=O)c4ccccc4n(Cc4ccccc4Cl)c3=O)cc2)cc1OC,n,x,x,x,x,n
Cc1cccc(Cn2c(SCc3ccc(C(=O)NCc4cccs4)cc3)nc3cccnc32)c1,15µM,x,x,x,x,u
COC(=O)Cc1ccc(NC(=O)c2ccccc2Br)cc1,n,u,n,n,n,n
O=C(CN1C(=O)NC2(CCCC2)C1=O)Nc1ccc(F)c(Cl)c1,n,n,n,n,n,n
CCOc1cc(CNn2cnnc2SCC(=O)NC(C)(C)C)ccc1OCC(=O)NC(C)(C)C,18µM,u,n,n,n,n
CCCc1nc2oc3c(NCc4ccccn4)ncnc3c2c2c1COC(C)(C)C2,15µM,u,n,n,n,15µM
Cn1c(N)c(C(C[N+](=O)[O-])c2ccccc2Cl)c(=O)n(C)c1=O (stereo not given),4.6µM,x,x,x,n,4.1µM
CN(Cc1ccccc1)c1cc2c(c3c1ccn3C)C1CCC2C1 (stereo not given),u,x,x,x,n,u
Clc1cccc(-c2sc(Nc3ccccc3)n[n+]2-c2ccccc2)c1Cl,18.4µM,u,14.1µM,u,n,u
O=S(=O)(c1ccccc1)N1CCC2(CC1)CN(c1ccncc1)C2,9.2µM,x,n,n,x,u
SMILES,DT40 TDP1 no CPT,ELG1 DNA repair,RORgamma inh,VP16 counter,IL1B secr inh,DT40 TDP1 CPT
Cc1ccc2c(Br)cc(Br)c(O)c2n1,8.4µM,x,0.25µM,0.71µM,x,7.5µM
COc1cc(C(CC(=O)N2CCCC2)c2c(OC)cc(OC)c3c(-c4ccccc4)cc(=O)oc23)cc(OC)c1OC (stereo not given),u,n,u,n,u,u
COc1ccc2[nH]c3c4c(ccc3c2c1)C(=O)C=CC4=O,0.26µM,16µM,6.3µM,8.9µM,-77,0.23µM
COc1ccc(CCc2nc3ccccc3n2C(CCc2ccccc2)c2nc3ccccc3[nH]2)cc1 (stereo not given),u,x,x,x,n,u
COC(=O)C1=C(CCc2ccccc2)NC(=O)NC1c1ccc(Cl)cc1 (stereo not given),u,x,x,x,-52,u
COc1ccc(-c2nc3cnc(Nc4cccc(OC)c4)nc3n(C3CC3)c2=O)cc1,n,x,n,n,x,n
Cc1ccc(N(CC(=O)N2CCN(c3ccc(Cl)cc3)CC2)S(=O)(=O)c2c(C)noc2C)cc1,23µM,x,x,x,x,u
Cc1cc(C(F)(F)F)nn2cnnc12,n,n,n,n,n,n
Cc1cc(=O)n(C(C)c2ccccc2)n1C(C)c1ccccc1 (stereo not given),u,x,x,x,n,n
O=C(NCc1cccnc1)c1nc(-c2ccc(C(F)(F)F)cc2)no1,13µM,u,u,3.2µM,n,15µM
COc1ccc(N2CCN(C(=O)c3ccc4c(c3)N(Cc3cc(C)ccc3C)C(=O)c3ccccc3S4=O)CC2)cc1 (stereo not given),11.6µM,x,x,x,x,14.6µM
CCOc1ccc(NC(=O)CN(C)C(=O)c2ccc3nc(CC)c(CC)nc3c2)cc1OCC,n,n,x,x,n,n
CNc1cncc(-c2ccc(OC)cc2OC)n1,n,x,x,x,n,u
N#Cc1cc2sc3nnc(-c4ccncc4)n3c2cc1C#N,10.3µM,u,n,u,-83.3,u
Cc1ccc(NC(=O)CCCc2nc3ccccc3c(=O)[nH]2)c(Cl)c1,14.6µM,n,x,x,n,18.4µM
CN(Cc1ccccc1)C(=O)c1ccc(NC(=O)Cc2ccc(NC(=O)C3CCCN(C(=O)C4CCC4)C3)cc2)cc1 (stereo not given),u,x,x,x,n,n
CCOC(=O)Cc1csc(NC(=O)c2c(O)c3ccccc3n(CC(C)C)c2=O)n1,n,u,n,n,n,n
COc1ccc(C(=O)NCC(=O)N/N=C/c2cn(C)c3ccccc23)cc1OC,n,n,n,n,n,n
